Assay results taken from PubChem BioAssay AID1159580 (chemical genetic matrix, 2015).
Several values for one entry are separate records, joined by “and”; a condition that tells them apart may be missing. Identical values can stand only once. About 2,000 (36%) of roughly 5,500 compounds were called active. About 18% were inconclusive and are not listed. No stated cut-off is given here; in the data, active means normalized growth mostly below about 0.91 (no sharp cut-off); inconclusive means no clear call, values can overlap the other calls; inactive means mostly above about 0.92. This is one part of the list.

Assay: chemical genetic growth profiling, strain panel (AID 1159580);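 further: tested at 20 µM; growth read once vehicle control cultures reached saturation at 30 °C; 1 = growth at the plate median or of vehicle wells; lower values mean less growth of the strain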
Conditions: S. cerevisiae deletion strains, growth OD

Measured: normalized growth

C[C@H](N)[C@H](O)c1ccc(O)c(O)c1
inactive: locus YAL013W, strain DEP1, active compounds read low 1 | locus YAL021C, strain ccr4, active compounds read low 1.01 | locus YAL026C, strain drs2, active compounds read low 1.01 | locus YAL030W, strain snc1, active compounds read low 1 | locus YBL061C, strain skt5, active compounds read low 1.01 | locus YBR009C, strain hhf1, active compounds read low 0.997 | locus YBR021W, strain FUR4, active compounds read low 0.991 | locus YBR023C, strain chs3, active compounds read low 0.999 | locus YBR171W, strain sec66, active compounds read low 0.991 | locus YBR229C, strain ROT2, active compounds read low 0.991 | locus YBR231C, strain swc5, active compounds read low 0.982 | locus YBR279W, strain paf1, active compounds read low 1.02 | locus YCL011C, strain gbp2, active compounds read low 1.01 | locus YCL016C, strain dcc1, active compounds read low 0.987 | locus YCL029C, strain bik1, active compounds read low 0.993 | locus YCL061C, strain MRC1, active compounds read low 1 | locus YCL069W, strain vba3, active compounds read low 1.01 | locus YCR088W, strain abp1, active compounds read low 1 | locus YDL005C, strain med2, active compounds read low 0.996 | locus YDL035C, strain GPR1, active compounds read low 1 | locus YDL040C, strain nat1, active compounds read low 1 | locus YDL074C, strain BRE1, active compounds read low 0.983 | locus YDL101C, strain DUN1, active compounds read low 0.992 | locus YDL185W, strain tfp1, active compounds read low 0.982 | locus YDL192W, strain arf1, active compounds read low 0.979 | locus YDR001C, strain nth1, active compounds read low 1.01 | locus YDR069C, strain doa4, active compounds read low 1.01 | locus YDR101C, strain arx1, active compounds read low 1.01 | locus YDR137W, strain rgp1, active compounds read low 1 | locus YDR159W, strain sac3, active compounds read low 1.01 | locus YDR162C, strain NBP2, active compounds read low 0.999 | locus YDR195W, strain ref2 0.991 | locus YDR297W, strain sur2, active compounds read low 1.01 | locus YDR318W, strain mcm21, active compounds read low 0.98 | locus YDR334W, strain swr1, active compounds read low 0.997 | locus YDR335W, strain msn5, active compounds read low 1.01 | locus YDR388W, active compounds read low 0.992 | locus YDR392W, strain spt3, active compounds read low 0.926 | locus YDR502C, strain sam2, active compounds read low 0.99 | locus YEL003W, strain gim4, active compounds read low 1.01 | locus YEL037C, strain rad23, active compounds read low 1 | locus YEL061C, strain CIN8 (second series), active compounds read low 1.01 | locus YEL061C, strain CIN8, active compounds read low 1 | locus YER015W, strain faa2, active compounds read low 1 | locus YER016W, strain bim1, active compounds read low 1.01 | locus YER110C, active compounds read low 0.97 | locus YER111C, strain swi4, active compounds read low 1 | locus YER155C, strain BEM2 (second series), active compounds read low 0.994 | locus YER155C, strain BEM2, active compounds read low 0.999 | locus YER167W, strain BCK2, active compounds read low 1.02 | locus YFR010W, strain ubp6, active compounds read low 1 | locus YGL078C, strain dbp3, active compounds read low 0.962 | locus YGL086W, strain mad1, active compounds read low 0.996 | locus YGL167C, strain pmr1, active compounds read low 0.995 | locus YGL173C, strain kem1, active compounds read low 1.01 | locus YGL227W, strain vid30, active compounds read low 0.992 | locus YGL240W, strain doc1, active compounds read low 1.01 | locus YGL248W, strain PDE1, active compounds read low 0.988 | locus YGL253W, strain hxk2, active compounds read low 1.02 | locus YGR135W, strain pre9, active compounds read low 0.948 | locus YGR252W, strain gcn5, active compounds read low 0.91 | locus YHR013C, strain ard1, active compounds read low 1.01 | locus YHR027C, strain rpn1, active compounds read low 0.996 | locus YHR030C, strain SLT2, active compounds read low 1.01 and 1 | locus YHR079C, strain IRE1 (second series), active compounds read low 0.993 | locus YHR079C, strain IRE1, active compounds read low 1 | locus YHR094C, strain hxt1, active compounds read low 0.991 | locus YHR129C, strain ARP1, active compounds read low 0.996 | locus YHR142W, strain chs7, active compounds read low 0.993 | locus YHR200W, strain rpn10, active compounds read low 0.985 | locus YIL066C, strain RNR3, active compounds read low 0.998 | locus YIL073C, strain SPO22, active compounds read low 1.01 | locus YIL125W, strain kgd1, active compounds read low 0.975 | locus YIR030C, strain dcg1, active compounds read low 0.988 | locus YJL092W, strain hpr5, active compounds read low 1 | locus YJL095W, strain BCK1 (second series), active compounds read low 1.01 | locus YJL095W, strain BCK1, active compounds read low 0.978 and 1.02 | locus YJL115W, strain asf1, active compounds read low 1.01 | locus YJL129C, strain trk1, active compounds read low 0.986 | locus YJL134W, strain LCB3, active compounds read low 1 | locus YJL154C, strain vps35, active compounds read low 1.01 | locus YJL164C, strain tpk1, active compounds read low 1.01 | locus YJL166W, strain qcr8, active compounds read low 0.992 | locus YJL168C, strain set2, active compounds read low 0.978 | locus YJL187C, strain SWE1 (second series), active compounds read low 0.985 | locus YJL187C, strain SWE1, active compounds read low 0.998 | locus YJR043C, strain POL32, active compounds read low 1.01
